mcGAS lum = mouse cGAS inhibition by luminescence; recombinant cGAS, Kinase-Glo ATP depletion luminescence; inhibition, % at 12.5 µM; 0.15% of 160,000 active;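 further: 0% = negative control wells and 100% = reference inhibitor with no enzyme activity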
hcGAS lum = blocks human cGAS activity. recombinant h-cGAS, ATP depletion, Kinase-Glo luminescence. inhibition, % at 12.5 µM. 0.081% of 290,000 active;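 further: 0% = vehicle reaction and 100% = reaction without DNA for no activity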
Target sequence (Q8N884 whole entry, looked up): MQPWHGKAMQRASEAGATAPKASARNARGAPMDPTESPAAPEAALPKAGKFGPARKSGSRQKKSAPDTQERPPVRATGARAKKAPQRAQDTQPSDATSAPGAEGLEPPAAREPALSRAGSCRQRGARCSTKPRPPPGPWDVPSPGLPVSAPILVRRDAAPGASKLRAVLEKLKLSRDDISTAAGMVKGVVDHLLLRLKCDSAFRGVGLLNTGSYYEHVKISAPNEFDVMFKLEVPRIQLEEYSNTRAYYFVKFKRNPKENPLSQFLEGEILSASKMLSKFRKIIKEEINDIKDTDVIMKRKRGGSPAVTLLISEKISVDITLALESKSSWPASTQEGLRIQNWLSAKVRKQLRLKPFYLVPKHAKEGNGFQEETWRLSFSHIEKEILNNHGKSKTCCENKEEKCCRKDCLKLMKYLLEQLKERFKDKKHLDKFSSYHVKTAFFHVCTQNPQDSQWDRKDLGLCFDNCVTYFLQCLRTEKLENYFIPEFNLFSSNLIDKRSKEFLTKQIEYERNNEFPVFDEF
NPYLR7 ag = mosquito NPYLR7 agonism | HEK293T NPYLR7/Galpha15, GCaMP6s calcium fluorescence | activation, % at 10 µM | 0.15% of 270,000 active | AID 1259423; in the data active means activation above about 40%;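 further: 0% = vehicle and 100% = reference agonist at the receptor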
The depositor's hits bear a star; / = not tested or not shown. Hits are enriched below; roughly 0.24% of the tested compounds scored in any of these assays. Unless noted, no stated cut-off is given here; in the data, active means inhibition above about 40%; inactive means the rest.

SMILES | mcGAS lum | hcGAS lum | NPYLR7 ag
CC(C)Oc1c(-c2ccco2)c(=O)c1=O | / | 66* | -6
CC(C)(C)c1cc2nc(-c3ccccc3F)cc(C(=O)N3CCC4(CC3)OCCO4)n2n1 | -7 | -4 | -6
CC(C)(C#N)c1ccc(NC(=O)Cc2ccccc2F)cc1 | / | 0 | 2
COc1ccc(Br)cc1C1C(C#N)C(=N)SC(=N)C1C#N (configuration not stated) | 17 | 4 | 4
O=C(CN1CN(c2ccccc2)C2(CCN(C(=O)Nc3cccc(Cl)c3Cl)CC2)C1=O)N1CCOCC1 | -6 | -4 | 10
CCOc1ccc(C(=O)NC(C(=O)N2CCN(Cc3ccco3)CC2)C(C)C)cc1 (configuration not stated) | / | -3 | 0
CCCC[n+]1c(C)cc(C=C2Sc3ccccc3N2C)cc1C | / | -1 | 198*
O=C1CSC(=S)N1N=Cc1cc(Br)c(O)c(Br)c1 | 60* | 43* | 67*
CCn1ncc2c1CCCC2NCc1ccc(N2CCOCC2)cc1 (configuration not stated) | / | -2 | 1
CCNC(=O)c1ccc(NC(=O)c2cnc(C)[nH]2)cc1 | -45 | -51 | 2
CCOC(=O)c1c(NC(=O)c2c(-c3ccccc3)noc2C)sc2c1Cc1ccccc1-2 | -6 | -10 | 8
CCN(CC)CCCC(C)NC(=O)c1cc(-c2ccccc2Cl)nn1-c1ccc(OC)cc1 (configuration not stated) | -5 | -3 | 14
COc1ccc(CC(=O)Nc2ccc3c(c2)OCCCO3)cc1F | -9 | -2 | -4
CC(C)(C)NN=Cc1cc(Br)c(O)c(Br)c1 | 75* | 7 | 4
CCC1CN(C(=O)CSc2nnc(-c3ccc(F)cc3)n2C)CCO1 (configuration not stated) | / | -11 | 2
Cc1cc(C)cc(NC(=O)N2CCN(CCCOCC(F)(F)F)CC2)c1 | -15 | -11 | 15
COCCNc1nc(SC)nc2c1cnn2CCNC(=O)c1cc(OC)cc(OC)c1 | -5 | 0 | /
CCC1=NN2C(=N)/C(=C\c3ccccc3Br)C(=O)N=C2S1 | / | 16 | 2
COc1ccccc1NC(=O)Cc1noc(CN2CCCN(C(C)=O)CC2)n1 | / | -4 | 2
CN(C(=O)CCc1nc2cc(S(=O)(=O)N3CCOCC3)ccc2n1C)C1CCS(=O)(=O)C1 (configuration not stated) | -4 | 4 | 4
O=C(O)CCn1c(O)c(C=C2C=Nc3ccccc32)sc1=S | -1 | 4 | 46*
Nc1ccccc1N1C(=O)CSC1=O | -5 | -1 | 6
COc1cc(C2Nc3ccccc3-c3nnc(SC)nc3O2)cc(Br)c1OC (configuration not stated) | -3 | -9 | -1
COc1ccc(C(=O)N2CCN(C(c3ccccc3)c3ccc(C)cc3)CC2)cc1F (configuration not stated) | -6 | -7 | -1
CCOC(=O)c1[nH]c2c([N+](=O)[O-])cc(C)cc2c1CCN1C(=O)c2ccccc2C1=O | -7 | 4 | 4
SMILES | mcGAS lum | hcGAS lum | NPYLR7 ag
O=c1c(O)c(-c2cc(O)c(O)c(O)c2)oc2cc(O)cc(O)c12 | 82* | 71* | -3
CCn1nc(-c2cc(Br)cs2)nc2c(=O)n(C)c(=O)nc1-2 | 60* | 22 | 5
Cc1ccc(NC(=O)Cn2c3ccccc3c(=O)c3ccccc32)cc1Cl | / | -5 | 0
CCC(=O)Oc1ccc2c(c1)O/C(=C\c1ccco1)C2=O | 80* | 17 | -1
OC[C@H]1O[C@@H](n2cnc3c(NC4CCCC4)nc(Cl)nc32)[C@@H](O)C1O (some centres not stated) | / | -3 | 13
COc1ccc(-c2nnc(SCC(=O)N/N=C\C=C\c3ccccc3)n2-c2ccccc2)cc1OC | -9 | -2 | -6
COc1cccc(/C=N\Nc2ccc3c(Cl)cc(Cl)c(O)c3n2)c1O | -5 | -6 | -4
O=C(O)CN1C(=O)C(=NN2C(=O)CSC2=S)c2ccccc21 | / | 43* | -3
N#CC1C(=N)Oc2cc(O)ccc2C1c1ccc(Br)cc1 (configuration not stated) | / | -2 | 0
COc1ccc(NCc2cc(OC)c3c(c2)OCCO3)cn1 | -6 | -6 | 3
Nc1ncnc2c1ncn2[C@@H]1O[C@H](CO)[C@@H](O)[C@H]1O | / | 1 | 52*
COc1cc(C=C(C#N)S(=O)(=O)c2cc(Cl)ccc2Cl)cc(Br)c1O | / | -5 | 66*
CCN1/C(=C/C2=CC(=O)CC(C)(C)C2)Sc2ccccc21 | / | -5 | 60*
N#Cc1ccc(C(=O)N2CCCC3(CCc4ccccc43)C2)cc1 (configuration not stated) | / | 1 | -3

Screening data: PubChem BioAssay, Fisher Drug Discovery Resource Center
